Most compounds without a hit are left out; they make up all but 3.5% or so of the library.
mHTT CaM bind: disrupts binding of mutant huntingtin to calmodulin; P42858; AlphaScreen His-mHTT/GST-CaM binding, luminescence; inhibition, % at 15 µM; hit rate 3.6% among 190,000
Target sequence (P42858 whole entry, looked up, change not shown): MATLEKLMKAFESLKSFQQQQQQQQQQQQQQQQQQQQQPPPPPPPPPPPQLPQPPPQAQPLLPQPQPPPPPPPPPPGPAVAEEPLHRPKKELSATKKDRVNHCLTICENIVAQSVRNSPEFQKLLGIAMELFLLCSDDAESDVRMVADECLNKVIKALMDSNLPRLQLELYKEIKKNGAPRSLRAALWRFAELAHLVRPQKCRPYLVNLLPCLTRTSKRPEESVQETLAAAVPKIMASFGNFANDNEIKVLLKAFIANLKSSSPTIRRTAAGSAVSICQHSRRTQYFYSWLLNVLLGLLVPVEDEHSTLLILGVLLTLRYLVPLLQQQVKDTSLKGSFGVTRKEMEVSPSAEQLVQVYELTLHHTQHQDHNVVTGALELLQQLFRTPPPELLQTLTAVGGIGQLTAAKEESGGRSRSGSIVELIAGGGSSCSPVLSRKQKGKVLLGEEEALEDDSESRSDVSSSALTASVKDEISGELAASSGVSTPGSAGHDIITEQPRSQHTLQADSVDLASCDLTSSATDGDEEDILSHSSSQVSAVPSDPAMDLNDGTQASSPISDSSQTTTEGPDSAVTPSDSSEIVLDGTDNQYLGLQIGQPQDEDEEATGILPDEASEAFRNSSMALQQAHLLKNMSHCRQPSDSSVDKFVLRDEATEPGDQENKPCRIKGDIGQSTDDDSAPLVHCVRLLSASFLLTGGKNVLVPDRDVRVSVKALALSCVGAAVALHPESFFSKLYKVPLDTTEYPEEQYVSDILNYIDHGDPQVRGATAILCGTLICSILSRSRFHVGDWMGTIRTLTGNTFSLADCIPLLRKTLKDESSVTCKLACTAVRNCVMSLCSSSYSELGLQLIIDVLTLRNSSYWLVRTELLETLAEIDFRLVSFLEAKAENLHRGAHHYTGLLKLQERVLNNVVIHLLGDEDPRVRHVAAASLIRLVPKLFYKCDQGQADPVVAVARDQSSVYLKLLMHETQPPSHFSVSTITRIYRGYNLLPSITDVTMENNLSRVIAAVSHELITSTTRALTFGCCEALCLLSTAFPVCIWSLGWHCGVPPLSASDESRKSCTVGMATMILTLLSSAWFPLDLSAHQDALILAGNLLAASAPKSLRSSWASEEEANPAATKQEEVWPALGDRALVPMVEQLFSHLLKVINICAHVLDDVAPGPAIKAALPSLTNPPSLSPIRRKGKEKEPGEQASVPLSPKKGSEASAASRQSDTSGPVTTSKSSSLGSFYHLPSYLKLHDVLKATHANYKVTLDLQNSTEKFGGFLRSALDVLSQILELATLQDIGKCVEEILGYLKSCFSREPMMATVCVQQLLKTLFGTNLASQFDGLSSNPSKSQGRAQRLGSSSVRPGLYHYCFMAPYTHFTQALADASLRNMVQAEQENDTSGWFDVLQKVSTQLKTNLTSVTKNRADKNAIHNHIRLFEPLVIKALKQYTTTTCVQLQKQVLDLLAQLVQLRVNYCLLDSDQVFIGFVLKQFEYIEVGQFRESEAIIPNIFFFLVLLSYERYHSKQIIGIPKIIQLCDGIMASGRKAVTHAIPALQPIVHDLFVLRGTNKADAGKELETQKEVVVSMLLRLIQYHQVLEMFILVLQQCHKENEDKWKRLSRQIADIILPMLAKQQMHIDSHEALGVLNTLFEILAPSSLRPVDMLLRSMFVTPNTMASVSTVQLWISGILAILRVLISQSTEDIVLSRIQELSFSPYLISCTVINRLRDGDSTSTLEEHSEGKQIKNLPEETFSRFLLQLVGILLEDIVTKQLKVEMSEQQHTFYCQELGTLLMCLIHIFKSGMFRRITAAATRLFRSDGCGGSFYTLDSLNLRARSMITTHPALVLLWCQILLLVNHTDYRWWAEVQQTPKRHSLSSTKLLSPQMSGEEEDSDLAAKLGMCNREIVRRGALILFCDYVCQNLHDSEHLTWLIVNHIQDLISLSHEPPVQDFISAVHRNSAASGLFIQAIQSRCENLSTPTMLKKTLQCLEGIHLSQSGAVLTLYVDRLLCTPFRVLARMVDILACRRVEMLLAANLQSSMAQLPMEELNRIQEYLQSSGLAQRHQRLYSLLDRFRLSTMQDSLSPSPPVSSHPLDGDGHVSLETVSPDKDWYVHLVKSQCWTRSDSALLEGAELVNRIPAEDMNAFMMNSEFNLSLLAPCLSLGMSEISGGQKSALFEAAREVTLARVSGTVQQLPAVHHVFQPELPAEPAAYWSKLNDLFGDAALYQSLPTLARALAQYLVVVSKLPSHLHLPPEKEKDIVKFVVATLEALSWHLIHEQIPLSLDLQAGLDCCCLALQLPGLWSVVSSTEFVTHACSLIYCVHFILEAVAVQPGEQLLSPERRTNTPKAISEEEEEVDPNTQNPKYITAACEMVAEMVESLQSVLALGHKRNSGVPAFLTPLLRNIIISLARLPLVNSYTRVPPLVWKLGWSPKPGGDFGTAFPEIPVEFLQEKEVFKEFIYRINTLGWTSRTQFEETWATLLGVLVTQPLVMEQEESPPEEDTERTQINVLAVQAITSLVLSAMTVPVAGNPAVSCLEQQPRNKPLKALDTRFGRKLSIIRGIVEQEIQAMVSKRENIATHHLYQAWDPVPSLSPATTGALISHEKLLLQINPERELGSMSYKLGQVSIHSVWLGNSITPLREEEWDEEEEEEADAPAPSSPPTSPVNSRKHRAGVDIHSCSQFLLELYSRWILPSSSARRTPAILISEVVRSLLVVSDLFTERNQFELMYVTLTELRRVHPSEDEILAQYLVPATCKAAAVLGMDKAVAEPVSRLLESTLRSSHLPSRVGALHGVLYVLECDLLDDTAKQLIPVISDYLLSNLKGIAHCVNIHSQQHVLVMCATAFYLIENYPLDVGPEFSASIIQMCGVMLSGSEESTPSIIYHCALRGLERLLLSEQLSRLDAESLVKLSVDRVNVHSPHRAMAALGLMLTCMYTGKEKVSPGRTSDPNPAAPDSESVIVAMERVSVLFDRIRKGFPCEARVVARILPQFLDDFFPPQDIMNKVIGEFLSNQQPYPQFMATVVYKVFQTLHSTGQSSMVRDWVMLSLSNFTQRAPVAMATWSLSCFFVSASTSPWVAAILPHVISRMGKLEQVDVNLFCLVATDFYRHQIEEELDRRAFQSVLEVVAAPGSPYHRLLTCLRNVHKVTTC
Pf apPOL inh: Pf-apPOL DNA polymerase inhibition | Recombinant Pf-apPOL, molecular beacon fluorescence, 1.5 h | inhibition, % at 10 µM | hit rate 0.25% among 210,000 | AID 1794808
Of the large screens only hits and unclear results are named; the others gave an inactive call; ! = a repeat was not active. Cut-off read from the data, not from the text of the source: active = inhibition above about 50%; inactive = the rest.

COc1cccc(C2CC(c3ccc(Cl)cc3)=NC3(CCN(C(C)=O)CC3)N2)c1O (configuration not stated)	mHTT CaM bind 58.4
Cc1ccc(S(=O)(=O)N(CC(=O)NCC2CCCO2)Cc2c(F)cccc2Cl)cc1 (configuration not stated)	none
CC(C)S(=O)(=O)c1ccc(CC(=O)N2CC(c3nc(-c4cccnc4)no3)C2)cc1	none
COCCN=C1Nc2ccccc2NC12CCCN(C(=O)Cc1ccsc1)C2 (configuration not stated)	mHTT CaM bind 97.7
CCC(Sc1nnc2c(n1)[nH]c1ccccc12)C(=O)Nc1cccc(C(C)=O)c1 (configuration not stated)	mHTT CaM bind 64.8!
CCNC(=O)N1CC(C(=O)N2CCN(C)CC2)C(c2cccc(C(F)(F)F)c2)C1 (configuration not stated)	none
COCCC1CCN(C(=O)CN(C)C(=O)Cc2ccsc2)CC1	none
CCc1ccc(NC(=O)C2CCCN(C(=O)c3cccc(Cl)c3)C2)cc1 (configuration not stated)	none
O=C(NCc1cc(F)ccc1F)C1CCCN(c2nnc3ccccn23)C1 (configuration not stated)	none
CN(CC(=O)N1CCCC1)S(=O)(=O)c1ccc(Cl)cc1	Pf apPOL inh 51
CCN(CC)CCC(c1ccc(N(C)C)cc1)c1c(OC)cc(OC)c2c(-c3ccccc3)cc(=O)oc12 (configuration not stated)	mHTT CaM bind 100
CCc1ccc(C(=O)N2CCC(c3nc4cccnc4n3C)C2)cc1 (configuration not stated)	none
COc1ccc(CNc2nc(-c3ccc(C)cc3)nnc2C)cc1	none
Cc1cc(C)cc(NC(=O)C2CCCN(C(=O)c3ccccc3F)C2)c1 (configuration not stated)	mHTT CaM bind 97
COc1ccc(C)c2c1NC(c1ccc(Br)cc1)C1CC=CC21 (configuration not stated)	mHTT CaM bind 72
COc1cccc(C(=O)Nc2c3c(nn2-c2cccc(C)c2C)CSC3)c1OC	none
CCc1cccc(CC)c1NC(=O)c1ccccc1F	none
O=C(c1ccc(F)c(F)c1)N1CCC(c2cnn(-c3ccc(F)cc3)c2)CC1	none
CCc1nc(-c2ccc(C(=O)N3CCN(c4ccccc4)CC3)cc2)cs1	none
CC(C)C1N=C(c2ccc3c(c2)OCO3)CC(c2cc(Br)ccc2O)N1 (configuration not stated)	none
COc1ccc(-c2[nH]nc3c2C2(C(=O)N(CC(=O)O)c4ccccc42)C(C#N)=C(N)O3)cc1 (configuration not stated)	Pf apPOL inh 72
CCC(C)Nc1nc(-c2cc(OC)c(OC)c(OC)c2)nc2ccccc12 (configuration not stated)	Pf apPOL inh 51
NNc1ccc2c(Cl)cc(Cl)c(O)c2n1	mHTT CaM bind 100
CCN1CCN(Cc2c(O)ccc3c2OC(=Cc2ccc(C(C)C)cc2)C3=O)CC1	none
CCC(C)NC(=O)C1CCN(C(=O)c2cccnc2-c2ccccc2C)CC1 (configuration not stated)	none
Cc1[nH]nc2c1C(c1ccsc1)CC(=O)N2 (configuration not stated)	none
Cc1ccc(CNC(=O)c2oc3ccc(S(=O)(=O)N4CCCC4)cc3c2C)cc1	none
CCOc1ccc(NCC(O)Cn2c(C)c(C)c3ccccc32)cc1 (configuration not stated)	mHTT CaM bind 84
CCCCC[C@H](C)N1C[C@@H](COCc2ccccc2)Oc2cc(N3CC[C@@H](O)C3)ccc2S1(=O)=O	mHTT CaM bind 74.0
COc1ccccc1OC1OC(COC(C)=O)C(OC(C)=O)C(OC(C)=O)C1OC(C)=O (configuration not stated)	none
Cc1ccc(/C=C2/C=C(c3ccc(Cl)cc3)OC2=O)cc1[N+](=O)[O-]	none
COc1ccc(Cl)cc1NC(=O)N1CC2CCCN2c2ccccc21 (configuration not stated)	mHTT CaM bind 74
CCc1onc(C)c1C1CCCN1Cc1ccc(N(CC)CC)cc1 (configuration not stated)	mHTT CaM bind 67
COc1cc(C(=O)N2CCC(CC(=O)NCc3cccc(C)c3)CC2)cc(OC)c1OC	none
Cc1nc2c(SCC(=O)NCc3ccco3)nnc(-c3ccccc3)c2s1	mHTT CaM bind 52.9
COc1cc(OC)c(OC)cc1C=C1Oc2c(ccc3c2CN(Cc2ccco2)CO3)C1=O	none
Cc1cc(C)n(-c2cc(NCCCOC(C)C)ncn2)n1	none
Cc1cccc2sc(N(CCN3CCOCC3)C(=O)c3nc4ccccc4s3)nc12	none
NC(=O)c1cc2ccccc2oc1=Nc1ccc(C(F)(F)F)cc1	none
CCOc1cccc(NC(=O)CC2SC(=N)NC2=O)c1 (configuration not stated)	none
Cc1ccc(CNC(=O)c2ccc(NC(=O)C3CC3)cc2N2CCCCC2)o1	none
Cc1ccc(O)c(-c2cc(-c3cccs3)[nH]n2)c1	mHTT CaM bind 56
N#CC1=C(N)Oc2n[nH]c(-c3ccc4c(c3)OCO4)c2C1c1ccc2c(c1)OCO2 (configuration not stated)	none
CCOc1ccc(N(CC)C(=O)c2nc(C)n(C3CCN(S(C)(=O)=O)CC3)c2C)cc1	none
Cc1cc(Br)ccc1OCCOCCN1CCOCC1	none
O=C1CCCC2=C1C(c1cc([N+](=O)[O-])ccc1O)C1=C(N2)c2ccccc2C1=O (configuration not stated)	mHTT CaM bind 56.0
COc1cccc(CNC(=O)C2(C)CCCN(C(=O)c3ccc(C)c(C)c3)C2)c1 (configuration not stated)	none
O=C(NC1CCCCC1)c1ccc2ncnc(N3CCCCC3)c2c1	none
COc1ccc(-c2nc3cc(Cl)ccc3c(=O)o2)cc1[N+](=O)[O-]	none
O=C(c1ccsc1)N1CCCN(C2CCN(Cc3ccc(F)cc3)C2=O)CC1 (configuration not stated)	none
Nc1c(S(=O)(=O)O)cc(Br)c2c1C(=O)c1ccccc1C2=O	none
Cc1ccc(N2CCN(Cc3nc(C(=O)NC4CC4)co3)CC2)cc1	mHTT CaM bind 92
CC(=O)Nc1ccc2c(c1)CC(C(=O)NCc1ccccc1F)CO2 (configuration not stated)	none
CCc1[nH]nc2c1C1(CCC3(CC1)OCCO3)C(C#N)=C(N)O2	none (no result: Pf apPOL inh)
COc1ccc(C2CC(=O)N(C)C3=C2C(=O)CC(C)(C)C3)c(OC)c1 (configuration not stated)	none
Cc1cc(C(=O)N2CCOCC2)nn1CC(=O)Nc1nc2ccccc2s1	none
CCC(CC)C(=O)N1CCCC(COc2ccc(C(=O)N3CCC(C)CC3)cc2)C1 (configuration not stated)	none
O=[N+]([O-])c1ccc(S(=O)(=O)N2CCCCCC2)cc1	none
Cc1nn(C)cc1-c1nnc(C23CC4CC(CC(C4)C2)C3)o1	none (no result: Pf apPOL inh)
COc1ccc(Cc2c(C)nc(C)nc2N2CCN(C(C)=O)CC2)cc1	none
O=S(=O)(c1cccn2cnnc12)N(Cc1cccc(F)c1)c1ccc(F)cc1	mHTT CaM bind 51
COCCn1cc2c3c(cccc31)CN(C(=O)c1ccccc1Br)CC2	mHTT CaM bind 69
O=C1C(=CC=Cc2ccccc2)Oc2c1ccc(O)c2CN1CCOCC1	mHTT CaM bind 62
N#CC1=C(S)NC(O)(c2ccccc2)C([n+]2ccc3ccccc3c2)C1c1ccc(F)cc1 (configuration not stated)	mHTT CaM bind 75
NC(=O)c1ccccc1NC(=O)CCCOc1ccccc1	none
CCCn1c(=O)c(C(=O)NCc2ccccc2Cl)c(O)c2ccccc21	none
O=C(Nc1ccccc1)C1CCN(c2ccc(F)cc2F)C1=O (configuration not stated)	none

Screens as filed in PubChem BioAssay.
